Data published in PubChem BioAssay.
Several values for one entry are separate records, joined by “and”; a condition that tells them apart may be missing. Equal entries are not always repeated. Records with an inconclusive call do not appear. Activity calls are given as the source filed them.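 How the source made its calls, unless noted: active means compounds whose cell count with miR-34 switched on is under 0.7 times the count with it off; inactive means the rest.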

Assays:
[1] = viability loss in pontine glioma line – cell-based, SU-DIPG-XXV, MIPE5.0, CellTiter-Glo, qHTS, dose response (AID 1347065; cut-off not given, nearly all actives have AC50 up to about 26 µM;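 further: cells exposed to compound for 48 hours before ATP readout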); details: CellTiter-Glo ATP luminescence
[2] = growth inhibition of DIPG cells – cell-based, MIPE4.0 library, CellTiter-Glo luminescence, qHTS (AID 1347066; cut-off not given, nearly all actives have AC50 up to about 30 µM;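 further: cells exposed to compound for 48 hours before readout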); details: SU-DIPG-VI viability, CellTiter-Glo ATP luminescence
[3] = JHH-DIPG-1 glioma cell viability, MIPE5.0 library, CellTiter-Glo luminescence, qHTS (AID 1347067; cut-off not given, nearly all actives have AC50 up to about 26 µM;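 further: cells exposed to compound for 48 hours before readout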); details: JHH-DIPG-1 glioma viability, CellTiter-Glo ATP luminescence
[4] = viability loss with induced miR-34 in A549 – imaging, A549 dox-inducible miR-34, nuclei and caspase counts, primary screen (AID 1347080); details: A549 miR-34 inducible, Hoechst nuclei count, 48 h
[5] = blockers of cellular phospholipid synthesis – cell-based, LOPAC library, screen 4, primary screen (AID 1347384; call rule not given here); details: animal cells, phospholipid biosynthesis inhibition screen; at 10 µM
[6] = MELAS cybrid and Rieske KO viability enhancers – cell-based, MELAS cybrids, Rieske KO mouse fibroblasts, CellTiter-Glo, primary screen (AID 1508586;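 active means mean z-score across replicates of 1.96 or higher in either the MELAS or the Rieske mutant cell line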;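 further: z relative to plate mean and SD of compound and empty wells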); details: low glucose
[7] = target: NAD(+) hydrolase SARM1 (Homo sapiens) (UniProt Q6SZW1); test: blocking NAD cleavage by SARM1 SAM-TIR – cell lysate, NAD-Glo luminescence (AID 1508614;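 active means compound whose remaining NAD level is above about 45 nM, limit read from the data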); details: SAM-TIR HEK293T lysate NADase, at 1 µM, stronger effect = higher value
Chain of NAD(+) hydrolase SARM1 (Homo sapiens) (Q6SZW1 whole entry, looked up, the tested form may be a part): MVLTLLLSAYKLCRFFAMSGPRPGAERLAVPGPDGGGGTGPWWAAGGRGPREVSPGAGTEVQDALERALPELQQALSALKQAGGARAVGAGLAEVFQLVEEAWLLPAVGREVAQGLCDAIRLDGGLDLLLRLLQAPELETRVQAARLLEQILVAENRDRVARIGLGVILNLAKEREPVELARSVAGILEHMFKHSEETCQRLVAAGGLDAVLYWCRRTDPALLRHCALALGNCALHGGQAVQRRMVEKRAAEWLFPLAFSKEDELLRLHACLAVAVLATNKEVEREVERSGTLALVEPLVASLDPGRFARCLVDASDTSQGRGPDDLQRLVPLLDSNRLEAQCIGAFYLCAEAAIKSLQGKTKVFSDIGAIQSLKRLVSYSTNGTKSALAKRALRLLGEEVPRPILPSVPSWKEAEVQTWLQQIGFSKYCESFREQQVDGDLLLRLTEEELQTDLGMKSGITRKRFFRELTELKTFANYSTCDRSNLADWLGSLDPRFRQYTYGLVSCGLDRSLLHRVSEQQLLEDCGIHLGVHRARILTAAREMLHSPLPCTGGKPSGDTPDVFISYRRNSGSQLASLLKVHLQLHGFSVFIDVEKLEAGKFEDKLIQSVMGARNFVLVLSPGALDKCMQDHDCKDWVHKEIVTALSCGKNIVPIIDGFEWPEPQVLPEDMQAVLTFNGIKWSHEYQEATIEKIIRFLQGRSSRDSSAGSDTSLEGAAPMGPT

[8] = target: Mitogen-activated protein kinase 7 (Homo sapiens) (UniProt Q13164); test: Gal4-ERK5 driven luciferase induction – cell-based, HTS, primary screen (AID 1508626;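 active means luciferase signal above three times the same-plate solvent-only control wells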;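 further: luciferase driven by Gal4-ERK5 fusion binding five Gal4 sites before minimal TATA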); details: HeLa Gal4-ERK5 transactivation, 18 h, at 5 µM, stronger effect = higher value
Chain of Mitogen-activated protein kinase 7 (Homo sapiens) (Q13164 whole entry, looked up, the tested form may be a part): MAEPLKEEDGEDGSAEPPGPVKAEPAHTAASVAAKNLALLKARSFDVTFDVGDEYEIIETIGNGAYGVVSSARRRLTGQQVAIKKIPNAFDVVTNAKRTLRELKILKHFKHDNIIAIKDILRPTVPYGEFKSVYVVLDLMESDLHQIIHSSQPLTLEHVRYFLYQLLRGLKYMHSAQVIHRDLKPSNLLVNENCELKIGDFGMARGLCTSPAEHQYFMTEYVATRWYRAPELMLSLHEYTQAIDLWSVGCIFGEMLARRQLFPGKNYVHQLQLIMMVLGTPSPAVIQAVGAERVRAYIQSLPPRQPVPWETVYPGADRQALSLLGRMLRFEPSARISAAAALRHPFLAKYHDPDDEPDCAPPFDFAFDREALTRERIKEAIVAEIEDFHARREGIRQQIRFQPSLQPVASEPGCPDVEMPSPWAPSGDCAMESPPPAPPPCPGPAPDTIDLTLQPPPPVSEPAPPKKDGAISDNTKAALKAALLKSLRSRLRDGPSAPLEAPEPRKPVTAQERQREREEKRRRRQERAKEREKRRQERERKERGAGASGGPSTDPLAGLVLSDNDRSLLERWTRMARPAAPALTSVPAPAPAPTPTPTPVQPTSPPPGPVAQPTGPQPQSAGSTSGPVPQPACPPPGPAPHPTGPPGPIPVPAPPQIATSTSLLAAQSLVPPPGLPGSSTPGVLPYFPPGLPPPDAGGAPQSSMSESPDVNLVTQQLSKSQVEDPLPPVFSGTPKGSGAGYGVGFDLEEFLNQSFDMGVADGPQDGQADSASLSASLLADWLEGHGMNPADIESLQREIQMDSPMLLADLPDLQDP

[9] = galactose survival enhancers in mitochondrial complex I cybrids – cell-based, galactose medium, ATP luminescence, primary screen (AID 1645843;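 active means z-score of at least 1.8 in each of two replicates, scored against plate mean and spread of sample wells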;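 further: positive z means more ATP and so rescue of galactose-driven cybrid death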); details: complex I mutant cybrid cells, 72 h, stronger effect = higher value
[10] = growth inhibition of DIPG cells – cell-based, MIPE5.0 library, qHTS (AID 1347068; cut-off not given, nearly all actives have IC50 up to about 30 µM); details: SU-DIPG-XXV viability
[11] = stronger effect = lower value, cell number ratio, induced over uninduced
[12] = measured here: relative caspase fold change +Dox/-Dox
[13] = measured here: total cells with miR-34 induction, stronger effect = lower value
[14] = measured here: total cells without miR-34 induction
[15] = MELAS cybrid survival, CellTiter-Glo 48 h, stronger effect = higher value
[16] = Rieske KO mouse fibroblast survival, CellTiter-Glo 72 h

SMILES | outcome [1] | outcome [2] | outcome [3] | fold change [4, 11] | fold change [4, 12] | cell count [4, 13] | cell count [4, 14] | outcome [5] | z-score [6, 15] | z-score [6, 16] | remaining NAD [7] | luciferase signal [8] | z-score [9] | AC50 [1] | AC50 [3] | outcome [10]
Cn1c(=O)c2c(ncn2C)n(C)c1=O | inactive | inactive | inactive | 0.965 (inactive) and 0.863 (inactive) | 1.02 and 1.01 | 9770 and 10600 | 10100 and 12300 | inactive | 0.603 (inactive) | -0.496 | 10 nM (inactive) | 32 AU (inactive) | 0.3 (inactive) |  |  | 
NNc1nncc2ccccc12 | inactive | inactive | inactive | 1.01 (inactive) and 0.821 (inactive) | 1.23 and 1.05 | 10000 and 10300 | 9890 and 12600 | inactive |  |  | 10 nM (inactive) | 280 AU (active) | 0.12 (inactive) |  |  | 
CN(Cc1cc(Br)cc(Br)c1N)C1CCCCC1 |  |  |  | 0.928 (inactive) and 0.903 (inactive) and 0.881 (inactive) | 0.942 and 3.08 and 1.05 | 8160 and 11000 and 9390 | 8790 and 12200 and 10700 |  | -0.2 (inactive) and -0.238 (inactive) and -0.0697 (inactive) | 0.932 and -0.166 and 0.184 | 10 nM (inactive) | 56 AU (inactive) | -1.71 (inactive) | 16.6 µM (active) | 26.3 µM (active) | inactive
CCOc1cc(N)c(Cl)cc1C(=O)NCC1CN(Cc2ccc(F)cc2)CCO1 (centres undefined) | inactive | inactive |  | 0.847 (inactive) and 0.952 (inactive) | 1.51 and 0.602 | 7930 and 7020 | 9370 and 7370 |  | -0.303 (inactive) | -0.205 |  |  | 0.725 (inactive) |  |  | inactive
COC(=O)Nc1nc2ccc(Sc3ccccc3)cc2[nH]1 |  | inactive |  |  |  |  |  |  | 1.35 (inactive) and -2.36 (inactive) and -2.06 (inactive) | -0.0455 and -0.127 and 1.14 | 10 nM (inactive) | 36 AU (inactive) | -1.72 (inactive) | 0.742 µM (active) |  | inactive
